Screens from PubChem.
TRHR agonist: TRH receptor (human) agonism. P34981. TRHR cells, calcium flux fluo-8, FDSS agonist mode. activation, % at 2 µM. 0.18% of 360,000 active. AID 493084
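Read-out: compound-evoked intracellular calcium rise in TRHR cells, fluo-8 dye, kinetic FDSS fluorescence at 1 s/cycle following a 10-cycle baseline. Cells cultured overnight before dye loading (30 min–1.5 h, RT).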
D1 ag: activates the human D1 dopamine receptor; activation, % at 2 µM; 1% of 360,000 active; AID 504660; P21728; HEK293 T-REx D1 cells, calcium flux, agonist mode
Target sequence (P21728 whole entry, looked up): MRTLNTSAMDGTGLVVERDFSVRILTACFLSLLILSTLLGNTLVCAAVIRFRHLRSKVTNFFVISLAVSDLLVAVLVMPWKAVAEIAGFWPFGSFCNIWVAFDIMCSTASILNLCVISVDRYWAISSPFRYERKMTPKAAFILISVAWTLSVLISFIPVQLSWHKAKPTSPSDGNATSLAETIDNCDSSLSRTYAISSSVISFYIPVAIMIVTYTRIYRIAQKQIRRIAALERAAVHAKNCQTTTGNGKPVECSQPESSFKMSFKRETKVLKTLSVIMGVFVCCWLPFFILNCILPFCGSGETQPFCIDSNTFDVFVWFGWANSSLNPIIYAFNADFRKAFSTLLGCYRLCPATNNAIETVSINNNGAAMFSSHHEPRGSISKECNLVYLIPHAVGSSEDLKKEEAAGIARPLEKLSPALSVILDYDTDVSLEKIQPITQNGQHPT
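Tetracycline-induced HEK293 TREx D1 cells, force-coupled to calcium signalling, were dye-loaded with a no-wash calcium kit. Compound was pin-added after a 10 s baseline. Fluorescence was read kinetically at 1 cycle/s for 180 s, with calcium rises flagged as agonism.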
D1 PAM: potentiators of human D1 dopamine receptor | HEK293 TREx D1 cells, calcium flux, dopamine EC20 potentiation | potentiation, % at 10 µM | 0.036% of 360,000 active; in the data active = potentiation above about 30%
TRHR PAM: allosterically enhances the human TRH receptor; P34981; TRHR cells, fluo-8 calcium fluorescence, EC20 TRH enhancement; enhancement, % at 2 µM; 0.66% of 360,000 active; AID 493056; in the data active = enhancement above about 30%
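TRHR-expressing cells loaded with fluo-8 calcium dye were read kinetically (ex 480/em 530) during compound addition, then stimulated with an EC20 of TRH (10 nM final). Enhancement of the Gq-mediated intracellular calcium response was scored.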
D1 antagonist: antagonists of human D1 dopamine receptor; 3.2% of 360,000 active; AID 504652; HEK293 TREx D1 cells, calcium flux, dopamine EC80; stronger effect = lower value; activity change, negative = inhibition, % at 10 µM; P21728; in the data active = activity change below about -30%
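Antagonism measured as reduced calcium response to an EC80 dopamine addition following 180 s compound pre-read; cells were inducible HEK293 Trex D1 plated overnight at 30 C, read kinetically at 1 cycle/sec.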
A number is an active result; ! = not confirmed by another sample. Rows were chosen to be rich in hits. Some 4.6% of all compounds tested hit in one or more screens of this group. Cut-off read from the data, not from the text of the source, unless noted: active = activation above about 30%; inactive = the rest.

For CC(C)NC(=O)c1ccccc1NS(=O)(=O)c1ccc(Br)s1 the results were TRHR agonist inactive, D1 ag inactive, D1 PAM inactive, TRHR PAM inactive and D1 antagonist inactive.
`O=C1Nc2cc(C(=O)N3CCOCC3)ccc2SC1N1CCOCC1` (stereo not given) gave TRHR agonist inactive, D1 ag inactive, D1 PAM inactive, TRHR PAM inactive and D1 antagonist inactive.
For O=C(CSc1ncnc2sccc12)Nc1ccccc1F the results were TRHR agonist inactive, D1 ag inactive, D1 PAM inactive, TRHR PAM inactive and D1 antagonist inactive.
For CC1(C)CC(=O)C(=Cc2cn(-c3ccccc3)nc2-c2ccc(Cl)cc2)C(=O)C1 the results were TRHR agonist inactive, D1 ag 60, D1 PAM inactive, TRHR PAM inactive and D1 antagonist inactive.
`CCOc1ccccc1NC(=O)Cn1ncc2c([nH]c3ccccc32)c1=O` gave TRHR agonist inactive, D1 ag inactive, D1 PAM inactive, TRHR PAM inactive and D1 antagonist -30.
For COc1ccccc1-c1cc2nc(C)c(CCC(=O)NCCc3ccc(SC)cc3)c(C)n2n1 the results were TRHR agonist inactive, D1 ag inactive, D1 PAM inactive, TRHR PAM inactive and D1 antagonist -47.5.
`Cc1ccsc1C(=O)NCc1ccc(F)cc1` gave TRHR agonist inactive, D1 ag inactive, D1 PAM inactive, TRHR PAM inactive and D1 antagonist inactive.
Screening O=C(NCc1ccc2c(c1)OCO2)c1nc(Cn2ccc([N+](=O)[O-])n2)no1 returned TRHR agonist inactive, D1 ag inactive, D1 PAM inactive, TRHR PAM inactive and D1 antagonist inactive.
Screening CN1CCN(S(=O)(=O)c2ccc(NC(=O)c3ccccc3Cl)cc2)CC1 returned TRHR agonist inactive, D1 ag inactive, D1 PAM inactive, TRHR PAM inactive and D1 antagonist -33.
O=c1cc(N2CCN(c3ccc(F)cc3)CC2)[nH]c(=O)n1-c1ccc(Br)cc1 was read as TRHR agonist inactive, D1 ag inactive, D1 PAM inactive, TRHR PAM inactive and D1 antagonist -40.
Cc1ncsc1CCOC(=O)c1cccc([N+](=O)[O-])c1 was read as TRHR agonist inactive, D1 ag inactive, D1 PAM inactive, TRHR PAM inactive and D1 antagonist -33!.
`CCOC(=O)C1CCCN(c2ncnc3c2cnn3-c2ccc(C)c(Cl)c2)C1` (stereo not given) gave TRHR agonist inactive, D1 ag inactive, D1 PAM inactive, TRHR PAM inactive and D1 antagonist -34.3.
For O=C(Nc1nc(-c2ccccc2)cs1)c1ccccc1NS(=O)(=O)c1ccc(F)cc1 the results were TRHR agonist inactive, D1 ag inactive, D1 PAM inactive, TRHR PAM inactive and D1 antagonist -48.
Screening CCc1ccc(Nc2nnc(SCC(=O)N(C)C3CCS(=O)(=O)C3)s2)cc1 (stereo not given) returned TRHR agonist inactive, D1 ag inactive, D1 PAM inactive, TRHR PAM inactive and D1 antagonist -70.
For FC(F)(F)COc1cc(-c2nnc(SCc3ccccc3)n2Cc2ccco2)cc(OCC(F)(F)F)n1 the results were TRHR agonist inactive, D1 ag 32, D1 PAM inactive, TRHR PAM inactive and D1 antagonist inactive.
CN1CCN(S(=O)(=O)c2ccc(NC(=O)c3ccc(Br)s3)cc2)CC1 was read as TRHR agonist inactive, D1 ag inactive, D1 PAM inactive, TRHR PAM inactive and D1 antagonist -46.
`Cc1ccc(S(=O)(=O)Nc2ccc(NC(=O)Nc3cccc(C(F)(F)F)c3)cc2)cc1` gave TRHR agonist inactive, D1 ag inactive, D1 PAM inactive, TRHR PAM inactive and D1 antagonist inactive.
`C/C(=N\N=C1\NC(=O)CC(C(=O)O)S1)c1ccc(F)cc1` (stereo not given) gave TRHR agonist inactive, D1 ag inactive, D1 PAM inactive, TRHR PAM inactive and D1 antagonist inactive.
`CN(CC(=O)Nc1ccc(OC(F)(F)F)cc1)C(=O)/C=C/c1cc2c(cc1[N+](=O)[O-])OCO2` gave TRHR agonist inactive, D1 ag inactive, D1 PAM inactive, TRHR PAM inactive and D1 antagonist -49.
For Cc1ccc(CSCC(=O)N(C)CC(=O)Nc2ccccc2Cl)cc1 the results were TRHR agonist inactive, D1 ag inactive, D1 PAM inactive, TRHR PAM inactive and D1 antagonist -33.
`COC(=O)c1ccc(C2/C(=C(/O)c3ccc4c(c3)CC(C)O4)C(=O)C(=O)N2CCN2CCOCC2)cc1` (stereo not given) gave TRHR agonist inactive, D1 ag inactive, D1 PAM inactive, TRHR PAM inactive and D1 antagonist inactive.
`CN(CCOc1ccccc1)C(=O)c1cc(S(=O)(=O)N2CCOCC2)ccc1Cl` gave TRHR agonist inactive, D1 ag inactive, D1 PAM inactive, TRHR PAM inactive and D1 antagonist inactive.
Screening COc1cccc(N2CCc3c(C)nc4ccc(Cl)cc4c32)c1 returned TRHR agonist inactive, D1 ag inactive, D1 PAM inactive, TRHR PAM inactive and D1 antagonist inactive.
O=C(O)c1cc(N/N=C/c2c[nH]c3ccccc23)ccc1Cl was read as TRHR agonist inactive, D1 ag inactive, D1 PAM inactive, TRHR PAM inactive and D1 antagonist inactive.
For COc1ccc(C2(CCN=Cc3ccc(N(C)C)cc3)CCOC(C)(C)C2)cc1 (stereo not given) the results were TRHR agonist inactive, D1 ag inactive, D1 PAM inactive, TRHR PAM inactive and D1 antagonist -78.
Screening CCCSc1ncc(Cl)c(C(=O)Nc2ccc(CC)cc2)n1 returned TRHR agonist inactive, D1 ag inactive, D1 PAM inactive, TRHR PAM inactive and D1 antagonist inactive.
O=C(Nc1ccc(S(=O)(=O)N2CCCCCC2)cc1)c1ccco1 was read as TRHR agonist inactive, D1 ag inactive, D1 PAM inactive, TRHR PAM inactive and D1 antagonist inactive.
Screening CCc1ccc(NC(=O)CSC2=C(C#N)C(c3ccco3)C3=C(CCCC3=O)N2)cc1 (stereo not given) returned TRHR agonist inactive, D1 ag inactive, D1 PAM inactive, TRHR PAM inactive and D1 antagonist -60.7.
CCN(CC)c1ccc(/C=N/Nc2nc3ccccc3[nH]2)cc1 was read as TRHR agonist inactive, D1 ag inactive, D1 PAM inactive, TRHR PAM inactive and D1 antagonist -62.
O=C(c1ccc(S(=O)(=O)Nc2ccccc2)cc1)N1CCCC(C(F)(F)F)C1 (stereo not given) was read as TRHR agonist inactive, D1 ag 50.8, D1 PAM inactive, TRHR PAM inactive and D1 antagonist inactive.
